One molecule from ChEMBL document CHEMBL2218924, “A broad activity screen in support of a chemogenomic map for kinase signalling research and drug discovery” (Biochem J, 2013) can be followed below.

The target of assay [1] is T1, Ephrin type-A receptor 3 (Homo sapiens) (UniProt P29320).
T1 sequence (whole entry): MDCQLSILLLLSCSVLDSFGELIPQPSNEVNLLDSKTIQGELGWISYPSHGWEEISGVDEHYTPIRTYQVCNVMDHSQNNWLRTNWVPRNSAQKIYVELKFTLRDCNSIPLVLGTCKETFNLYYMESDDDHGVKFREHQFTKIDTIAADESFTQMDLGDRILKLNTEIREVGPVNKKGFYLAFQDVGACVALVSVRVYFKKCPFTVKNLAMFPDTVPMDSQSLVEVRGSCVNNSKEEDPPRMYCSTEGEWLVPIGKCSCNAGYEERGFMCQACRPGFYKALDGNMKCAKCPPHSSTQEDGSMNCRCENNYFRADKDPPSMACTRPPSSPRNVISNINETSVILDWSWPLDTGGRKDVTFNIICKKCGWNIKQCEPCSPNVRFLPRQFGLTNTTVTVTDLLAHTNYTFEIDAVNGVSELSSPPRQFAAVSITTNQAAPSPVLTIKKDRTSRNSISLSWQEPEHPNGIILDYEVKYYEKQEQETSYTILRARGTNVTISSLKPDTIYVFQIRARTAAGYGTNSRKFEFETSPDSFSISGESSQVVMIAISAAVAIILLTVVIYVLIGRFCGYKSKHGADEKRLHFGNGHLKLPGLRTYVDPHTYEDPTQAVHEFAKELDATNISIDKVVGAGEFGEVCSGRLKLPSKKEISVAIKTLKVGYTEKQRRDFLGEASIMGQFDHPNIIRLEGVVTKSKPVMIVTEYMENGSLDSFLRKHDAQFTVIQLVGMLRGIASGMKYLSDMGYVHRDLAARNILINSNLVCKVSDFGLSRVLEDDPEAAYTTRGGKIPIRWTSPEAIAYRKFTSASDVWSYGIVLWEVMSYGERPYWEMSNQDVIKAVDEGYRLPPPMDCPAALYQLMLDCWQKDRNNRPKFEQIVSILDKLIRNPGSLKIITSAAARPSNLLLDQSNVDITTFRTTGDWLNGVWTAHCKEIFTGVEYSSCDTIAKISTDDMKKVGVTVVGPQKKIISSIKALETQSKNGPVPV
Particulars: at 10 µM.

Assay [2] addresses Ephrin type-A receptor 4 (Homo sapiens) (UniProt P54764). Particulars: at 1 µM.
Assay [3] has the same target. Particulars: at 10 µM.
Assay [4] concerns the target Ephrin type-A receptor 5 (Homo sapiens) (UniProt P54756). Particulars: at 1 µM.
Assay [5] shares this target. Particulars: at 10 µM.
The target in assay [6] is Ephrin type-A receptor 7 (Homo sapiens) (UniProt Q15375). Particulars: at 1 µM.
Chain of Ephrin type-A receptor 7 (Homo sapiens) (Q15375 28-998 limits assumed): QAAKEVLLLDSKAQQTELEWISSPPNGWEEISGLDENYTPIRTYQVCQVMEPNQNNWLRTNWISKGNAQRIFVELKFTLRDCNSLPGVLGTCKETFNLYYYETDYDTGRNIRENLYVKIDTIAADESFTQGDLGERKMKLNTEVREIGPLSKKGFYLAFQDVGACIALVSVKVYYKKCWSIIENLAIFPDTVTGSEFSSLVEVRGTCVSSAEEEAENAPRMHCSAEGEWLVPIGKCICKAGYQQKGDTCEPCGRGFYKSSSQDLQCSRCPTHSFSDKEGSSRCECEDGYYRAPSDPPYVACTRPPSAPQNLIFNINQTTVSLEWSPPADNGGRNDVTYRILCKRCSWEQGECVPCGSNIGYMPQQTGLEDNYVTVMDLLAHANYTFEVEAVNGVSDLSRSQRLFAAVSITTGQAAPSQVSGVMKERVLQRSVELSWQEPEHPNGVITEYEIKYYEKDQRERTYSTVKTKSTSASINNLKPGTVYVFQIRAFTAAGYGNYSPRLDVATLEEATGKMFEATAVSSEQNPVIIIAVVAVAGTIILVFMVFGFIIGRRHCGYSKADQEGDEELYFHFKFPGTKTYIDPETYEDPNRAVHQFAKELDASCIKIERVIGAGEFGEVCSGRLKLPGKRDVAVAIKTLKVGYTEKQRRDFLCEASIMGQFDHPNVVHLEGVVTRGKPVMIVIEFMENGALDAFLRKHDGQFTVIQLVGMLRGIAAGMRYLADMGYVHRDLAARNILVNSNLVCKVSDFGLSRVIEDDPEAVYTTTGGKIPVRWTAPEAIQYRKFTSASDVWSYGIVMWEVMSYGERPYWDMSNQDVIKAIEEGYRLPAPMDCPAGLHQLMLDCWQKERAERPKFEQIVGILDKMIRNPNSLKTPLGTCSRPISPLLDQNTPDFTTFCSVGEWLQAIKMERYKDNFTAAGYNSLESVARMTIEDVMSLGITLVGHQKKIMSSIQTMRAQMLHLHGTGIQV
Assay [7] has the same target. Particulars: at 10 µM.
Assay [8] addresses T2, Ephrin type-A receptor 8 (Homo sapiens) (UniProt P29322).
T2 sequence (whole entry): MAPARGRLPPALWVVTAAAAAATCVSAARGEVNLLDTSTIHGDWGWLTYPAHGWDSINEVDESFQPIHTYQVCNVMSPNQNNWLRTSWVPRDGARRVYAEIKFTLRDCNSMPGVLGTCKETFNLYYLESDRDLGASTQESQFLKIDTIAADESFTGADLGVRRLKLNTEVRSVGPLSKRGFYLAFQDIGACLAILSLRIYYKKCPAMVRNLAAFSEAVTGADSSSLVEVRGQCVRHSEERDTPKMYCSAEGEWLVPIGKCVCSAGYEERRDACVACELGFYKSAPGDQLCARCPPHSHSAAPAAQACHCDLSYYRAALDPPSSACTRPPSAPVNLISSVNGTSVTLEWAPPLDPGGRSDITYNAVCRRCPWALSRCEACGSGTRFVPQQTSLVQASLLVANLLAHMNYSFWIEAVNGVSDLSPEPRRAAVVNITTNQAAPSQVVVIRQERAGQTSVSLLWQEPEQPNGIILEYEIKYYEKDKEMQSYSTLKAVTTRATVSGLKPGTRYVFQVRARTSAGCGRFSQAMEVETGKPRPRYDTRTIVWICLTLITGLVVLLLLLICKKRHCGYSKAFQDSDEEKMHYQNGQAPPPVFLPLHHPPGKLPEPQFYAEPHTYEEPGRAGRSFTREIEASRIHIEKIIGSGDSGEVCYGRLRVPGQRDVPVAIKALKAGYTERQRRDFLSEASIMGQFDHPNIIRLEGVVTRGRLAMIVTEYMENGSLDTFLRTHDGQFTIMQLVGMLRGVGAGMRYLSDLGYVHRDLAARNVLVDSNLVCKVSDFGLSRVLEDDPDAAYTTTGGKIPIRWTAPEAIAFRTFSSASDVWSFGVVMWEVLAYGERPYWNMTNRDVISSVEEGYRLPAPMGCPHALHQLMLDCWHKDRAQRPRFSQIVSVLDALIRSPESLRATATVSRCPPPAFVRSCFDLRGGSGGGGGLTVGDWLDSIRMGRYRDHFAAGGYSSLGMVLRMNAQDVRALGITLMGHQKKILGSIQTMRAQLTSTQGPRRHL
Particulars: at 1 µM.

In assay [9] the target is T2, Ephrin type-A receptor 8 (Homo sapiens). Particulars: at 10 µM.
The target in assay [10] is T3, Ephrin type-B receptor 1 (Homo sapiens) (UniProt P54762).
T3 sequence (whole entry): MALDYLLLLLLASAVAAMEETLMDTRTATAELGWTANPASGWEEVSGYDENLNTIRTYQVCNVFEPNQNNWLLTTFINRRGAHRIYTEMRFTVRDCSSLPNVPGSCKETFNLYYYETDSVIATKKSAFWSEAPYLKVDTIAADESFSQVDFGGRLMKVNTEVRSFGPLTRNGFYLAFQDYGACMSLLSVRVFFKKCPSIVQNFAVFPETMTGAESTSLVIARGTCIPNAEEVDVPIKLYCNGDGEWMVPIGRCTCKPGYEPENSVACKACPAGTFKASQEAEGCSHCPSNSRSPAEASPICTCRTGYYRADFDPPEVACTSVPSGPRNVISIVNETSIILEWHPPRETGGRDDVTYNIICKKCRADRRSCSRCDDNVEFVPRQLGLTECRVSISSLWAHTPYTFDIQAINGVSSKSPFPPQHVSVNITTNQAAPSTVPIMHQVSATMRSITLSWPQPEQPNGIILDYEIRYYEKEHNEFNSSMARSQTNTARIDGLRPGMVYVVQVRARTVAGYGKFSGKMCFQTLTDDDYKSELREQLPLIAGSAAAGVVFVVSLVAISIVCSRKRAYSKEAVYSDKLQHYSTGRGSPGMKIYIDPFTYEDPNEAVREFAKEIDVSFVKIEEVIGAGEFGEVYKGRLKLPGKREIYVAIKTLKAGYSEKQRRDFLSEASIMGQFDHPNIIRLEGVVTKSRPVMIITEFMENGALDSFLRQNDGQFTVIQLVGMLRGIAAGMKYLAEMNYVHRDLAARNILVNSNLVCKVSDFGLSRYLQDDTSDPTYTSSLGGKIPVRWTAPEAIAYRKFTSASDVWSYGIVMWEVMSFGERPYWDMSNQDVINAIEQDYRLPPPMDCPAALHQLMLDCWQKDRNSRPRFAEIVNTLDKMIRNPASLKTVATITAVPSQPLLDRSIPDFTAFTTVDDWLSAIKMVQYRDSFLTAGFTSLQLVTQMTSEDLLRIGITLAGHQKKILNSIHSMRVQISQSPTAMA
Particulars: at 1 µM.

The residual activity is the signal under treatment as a percentage of the control signal.

Each structure is given as a SMILES string.

Chain of Ephrin type-A receptor 5 (Homo sapiens) (P54756 whole entry): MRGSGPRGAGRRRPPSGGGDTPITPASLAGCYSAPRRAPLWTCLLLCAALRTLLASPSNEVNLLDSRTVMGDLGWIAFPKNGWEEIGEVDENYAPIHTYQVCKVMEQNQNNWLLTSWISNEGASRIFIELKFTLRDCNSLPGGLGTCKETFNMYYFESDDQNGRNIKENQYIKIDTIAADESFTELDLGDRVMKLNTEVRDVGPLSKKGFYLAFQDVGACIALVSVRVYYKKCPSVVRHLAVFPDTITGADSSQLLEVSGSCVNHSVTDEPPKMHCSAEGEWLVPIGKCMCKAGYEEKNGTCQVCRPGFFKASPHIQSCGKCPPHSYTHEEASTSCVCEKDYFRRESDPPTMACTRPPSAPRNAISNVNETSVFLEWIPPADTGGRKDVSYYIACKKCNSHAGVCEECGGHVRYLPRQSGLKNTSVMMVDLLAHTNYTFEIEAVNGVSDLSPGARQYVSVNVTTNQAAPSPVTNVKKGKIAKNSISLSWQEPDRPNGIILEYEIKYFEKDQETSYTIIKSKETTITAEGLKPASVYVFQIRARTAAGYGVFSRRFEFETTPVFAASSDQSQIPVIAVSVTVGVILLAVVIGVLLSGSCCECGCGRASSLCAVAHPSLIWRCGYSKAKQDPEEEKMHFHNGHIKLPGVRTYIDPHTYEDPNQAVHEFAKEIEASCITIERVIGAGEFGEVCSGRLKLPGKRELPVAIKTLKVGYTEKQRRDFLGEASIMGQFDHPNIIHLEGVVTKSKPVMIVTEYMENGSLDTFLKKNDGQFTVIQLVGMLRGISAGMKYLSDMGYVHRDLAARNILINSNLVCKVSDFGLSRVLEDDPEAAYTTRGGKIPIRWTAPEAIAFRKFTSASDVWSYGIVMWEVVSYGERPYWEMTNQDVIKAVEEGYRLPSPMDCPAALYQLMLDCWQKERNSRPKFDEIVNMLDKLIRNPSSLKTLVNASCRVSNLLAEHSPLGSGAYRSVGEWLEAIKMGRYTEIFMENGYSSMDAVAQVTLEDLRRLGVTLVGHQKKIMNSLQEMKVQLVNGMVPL
Chain of Ephrin type-A receptor 4 (Homo sapiens) (P54764 whole entry): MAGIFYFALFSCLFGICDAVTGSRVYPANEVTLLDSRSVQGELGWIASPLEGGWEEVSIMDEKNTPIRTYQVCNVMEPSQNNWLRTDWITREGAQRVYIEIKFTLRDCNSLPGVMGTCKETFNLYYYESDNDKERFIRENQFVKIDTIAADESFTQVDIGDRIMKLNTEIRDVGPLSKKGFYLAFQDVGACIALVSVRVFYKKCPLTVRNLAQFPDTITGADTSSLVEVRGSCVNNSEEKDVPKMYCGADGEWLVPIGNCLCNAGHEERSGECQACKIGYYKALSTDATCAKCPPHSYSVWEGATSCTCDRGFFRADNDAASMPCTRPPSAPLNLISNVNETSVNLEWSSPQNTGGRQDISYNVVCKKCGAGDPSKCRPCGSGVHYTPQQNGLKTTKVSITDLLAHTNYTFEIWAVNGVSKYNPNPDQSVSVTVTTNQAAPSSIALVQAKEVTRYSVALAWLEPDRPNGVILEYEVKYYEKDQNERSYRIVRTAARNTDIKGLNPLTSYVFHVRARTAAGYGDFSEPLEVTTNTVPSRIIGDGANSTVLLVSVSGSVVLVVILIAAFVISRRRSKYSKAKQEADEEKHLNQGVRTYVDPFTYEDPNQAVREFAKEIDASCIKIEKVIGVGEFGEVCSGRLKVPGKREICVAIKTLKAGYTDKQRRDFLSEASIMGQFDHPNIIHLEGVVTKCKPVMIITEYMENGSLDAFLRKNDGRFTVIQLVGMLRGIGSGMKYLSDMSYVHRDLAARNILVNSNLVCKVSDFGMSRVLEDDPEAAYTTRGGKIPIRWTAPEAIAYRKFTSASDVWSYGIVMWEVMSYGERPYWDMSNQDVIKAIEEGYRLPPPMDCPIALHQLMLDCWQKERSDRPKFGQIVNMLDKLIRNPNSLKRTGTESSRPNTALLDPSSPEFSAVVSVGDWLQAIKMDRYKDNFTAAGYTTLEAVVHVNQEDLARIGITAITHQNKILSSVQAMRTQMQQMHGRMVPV

Consider `COc1cc2ncnc(Nc3ccc(Oc4ccccc4)cc3)c2cc1OC`, for which the residual activity was found to be 106% in assay [1]; 107% in assay [2]; 103% in assay [3]; 130% in assay [4]; 89% in assay [5]; 102% in [6]. For the same molecule, the residual activity in assay [7] is 84%; in assay [8] it was 91%; in [9] it was 65%; in assay [10] it was 110%.
